# Like-named read-outs stand apart in the source and are kept apart here.
# How the values were obtained:
# Set-up in all cases: species or system human, MV4-11 + K-562 + COLO205 + SK-N-BE2 + OVCAR-8
# CDC42 = details: read-out: apparent Kd, n = 1
# CAMK2B = details: read-out: apparent Kd; compound concentrations:100 nM and 1000 nM (sheet 'Samples'); n = 1
# CDC7 = details: read-out: apparent Kd, n = 1
# FN3K = details: read-out: apparent Kd; compound concentrations:100 nM and 1000 nM (sheet 'Samples'); n = 1
# GAK = details: read-out: apparent Kd; compound concentrations:100 nM and 1000 nM (sheet 'Samples'); n = 1
# ICK = details: read-out: apparent Kd; compound concentrations:100 nM and 1000 nM (sheet 'Samples'); n = 1
# MAPK10 = details: read-out: apparent Kd; compound concentrations:100 nM and 1000 nM (sheet 'Samples'); n = 1
# RIPK2 = details: read-out: apparent Kd; compound concentrations:100 nM and 1000 nM (sheet 'Samples'); n = 1
# CDC42BPG = details: read-out: apparent Kd, n = 1
# DDR1 = details: read-out: apparent Kd; compound concentrations: 100 nM and 1000 nM (sheet 'Samples'), CATDS: 0.140210166469808; n = 1
# DJA1 = test system: T1, DJA1; details: read-out: apparent Kd; compound concentrations: 100 nM and 1000 nM (sheet 'Samples'), CATDS: 0.100265839502576; n = 1
# T1 construct: gene DNAJA1
# FLT3 = details: read-out: apparent Kd, n = 1
# PIK3C3 = details: read-out: apparent Kd; compound concentrations: 100 nM and 1000 nM (sheet 'Samples'), CATDS: 0.105221440009215; n = 1
# PIK3CA = details: read-out: apparent Kd; compound concentrations: 100 nM and 1000 nM (sheet 'Samples'), CATDS: 0.28704207187710601; n = 1
# PIK3CG = details: read-out: apparent Kd; compound concentrations: 100 nM and 1000 nM (sheet 'Samples'), CATDS: 0.108238843984754; n = 1
# RET = details: read-out: apparent Kd; compound concentrations: 100 nM and 1000 nM (sheet 'Samples'), CATDS: 0.12612517113031699; n = 1
# CAMK4 = details: read-out: apparent Kd; compound concentrations:100 nM and 1000 nM (sheet 'Samples'); n = 1
# CDK4 = details: read-out: apparent Kd; compound concentrations:100 nM and 1000 nM (sheet 'Samples'); n = 1
# CDKL5 = details: read-out: apparent Kd; compound concentrations:100 nM and 1000 nM (sheet 'Samples'); n = 1
# CLK1 = details: read-out: apparent Kd; compound concentrations:100 nM and 1000 nM (sheet 'Samples'); n = 1
# GSK3A = details: read-out: apparent Kd; compound concentrations:100 nM and 1000 nM (sheet 'Samples'); n = 1
# GSK3B = details: read-out: apparent Kd; compound concentrations:100 nM and 1000 nM (sheet 'Samples'); n = 1
# MERTK = details: read-out: apparent Kd; compound concentrations:100 nM and 1000 nM (sheet 'Samples'); n = 1
# PRKCA = details: read-out: apparent Kd; compound concentrations:100 nM and 1000 nM (sheet 'Samples'); n = 1
# PRKCB = details: read-out: apparent Kd; compound concentrations: 100 nM and 1000 nM (sheet 'Samples'), CATDS: 6.3755563095046694E-2; n = 1
# PRKCD = details: read-out: apparent Kd; compound concentrations:100 nM and 1000 nM (sheet 'Samples'); n = 1
# PRKCQ = details: read-out: apparent Kd; compound concentrations:100 nM and 1000 nM (sheet 'Samples'); n = 1
# RPS6KA6 = details: read-out: apparent Kd; compound concentrations:100 nM and 1000 nM (sheet 'Samples'); n = 1
# RPS6KB1 = details: read-out: apparent Kd; compound concentrations:100 nM and 1000 nM (sheet 'Samples'); n = 1
# EGFR = details: read-out: apparent Kd; compound concentrations: 100 nM and 1000 nM (sheet 'Samples'), CATDS: 0.39562285113590601; n = 1
# CSNK2A1;CSNK2A3 = details: read-out: apparent Kd; compound concentrations:100 nM and 1000 nM (sheet 'Samples'); n = 1
# CSNK2A2 = details: read-out: apparent Kd; compound concentrations:100 nM and 1000 nM (sheet 'Samples'); n = 1
# NQO2 = details: read-out: apparent Kd; compound concentrations:100 nM and 1000 nM (sheet 'Samples'); n = 1
# PRKD2 = details: read-out: apparent Kd; compound concentrations:100 nM and 1000 nM (sheet 'Samples'); n = 1
# PRKD3 = details: read-out: apparent Kd; compound concentrations:100 nM and 1000 nM (sheet 'Samples'); n = 1
# [1] = compound concentrations: 100 nM and 1000 nM (sheet 'Samples'), CATDS: 1
# [2] = compound concentrations:100 nM and 1000 nM (sheet 'Samples')
smiles,measurement,setting,value
COC(=O)c1cccc(NC(=O)NCCNc2ccnc(Nc3ccc(F)cc3)n2)c1 [GSK1379883A],potency estimated from few doses,CDC42; [1],1.56 µM
COc1cc2ncnc(Nc3cccc(Br)c3)c2cc1OC.Cl [GI230329A],potency estimated from few doses,CAMK2B,0.405 µM
same,potency estimated from few doses,CDC7; [2],2.06 µM
same,potency estimated from few doses,FN3K,2.15 µM
same,potency estimated from few doses,GAK,0.319 µM
same,potency estimated from few doses,ICK,1.37 µM
same,potency estimated from few doses,MAPK10,0.956 µM
same,potency estimated from few doses,RIPK2,1.14 µM
CN1CCN(CCCNc2nc3ccc(Oc4ccc(NC(=O)Nc5cc(C(F)(F)F)ccc5F)cc4)cc3[nH]2)CC1.Cl [GW700494A],potency estimated from few doses,"CDC42BPG; compound concentrations: 100 nM and 1000 nM (sheet 'Samples'), CATDS: 0.120544348793502",1.13 µM
same,potency estimated from few doses,DDR1,0.826 µM
same,potency estimated from few doses,DJA1,1.78 µM
same,potency estimated from few doses,"FLT3; compound concentrations: 100 nM and 1000 nM (sheet 'Samples'), CATDS: 0.118432535218852",1.17 µM
same,potency estimated from few doses,PIK3C3,1.56 µM
same,potency estimated from few doses,PIK3CA,0.263 µM
same,potency estimated from few doses,PIK3CG,1.45 µM
same,potency estimated from few doses,RET,1.02 µM
Cl.Cn1cc(C2=C(c3cn(CCCN)c4ccccc34)C(=O)NC2=O)c2ccccc21 [RO0317549-002],potency estimated from few doses,CAMK4,1.43 µM
same,potency estimated from few doses,CDK4,1.65 µM
same,potency estimated from few doses,CDKL5,2.06 µM
same,potency estimated from few doses,CLK1,1.85 µM
same,potency estimated from few doses,GSK3A,0.136 µM
same,potency estimated from few doses,GSK3B,0.115 µM
same,potency estimated from few doses,ICK,0.109 µM
same,potency estimated from few doses,MERTK,1.37 µM
same,potency estimated from few doses,PRKCA,0.117 µM
same,potency estimated from few doses,PRKCB,0.606 µM
same,potency estimated from few doses,PRKCD,0.0933 µM
same,potency estimated from few doses,PRKCQ,0.566 µM
same,potency estimated from few doses,RPS6KA6,0.0441 µM
same,potency estimated from few doses,RPS6KB1,1.18 µM
CS(=O)(=O)CCNCc1ccc(-c2ccc3ncnc(Nc4ccc(OCc5cccc(C(F)(F)F)c5)cc4)c3c2)o1.Cl [GW567808A],potency estimated from few doses,CDC42BPG; [2],1.82 µM
same,potency estimated from few doses,EGFR,0.995 µM
same,potency estimated from few doses,FLT3; [2],1.43 µM
Cc1cccc(-c2nc(Nc3cccc(C(N)=O)c3)c3ccccc3n2)n1 [GW876019X],potency estimated from few doses,CDC42; [2],2.08 µM
same,potency estimated from few doses,CSNK2A1;CSNK2A3,1.51 µM
same,potency estimated from few doses,CSNK2A2,2.23 µM
same,potency estimated from few doses,NQO2,1.16 µM
same,potency estimated from few doses,PRKD2,0.739 µM
same,potency estimated from few doses,PRKD3,1.51 µM
NS(=O)(=O)c1cccc(-c2ccc3ncc(N4CCOCC4)nc3c2)c1 [GSK1535721A],potency estimated from few doses,CDC7; [1],1.94 µM
